40 compounds from PubChem BioAssay (EPA / NIEHS) can be followed below.

Active and inactive are the calls of the source. The calls were made as follows: active = hit-call score of the fitted dose curve at least 0.9, where 1 is the maximum; inactive = score below 0.9.

Read-out in this test: Interleukin-1 alpha (IL1a), IL1A (gene 3552)
Nature of the test: BSK_LPS_IL1a: BioMAP Diversity Plus: LPS Assay for Interleukin-1 alpha (IL1a) Biomarker Activity (AID 2283080). Particulars: primary human HUVEC with PBMC; actives raise or lower the signal. The protocol: BSK_LPS is a cell-based, multiplexed-readout assay that uses umbilical vein endothelium and peripheral blood mononuclear cells, a human vascular primary cell co-culture, with measurements taken at 24 hours after chemical dosing in a 96-well plate.BSK_LPS_IL1a is an assay component measured in the BSK_LPS assay. It measures IL-a antibody related to regulation of gene expression using ELISA technology.Data from the assay component BSK_LPS_IL1a was analyzed into 1 assay endpoint. This assay endpoint, BSK_LPS_IL1a, was analyzed with bidirectional fitting relative to DMSO as the negative control and baseline of activity. Using a type of binding reporter, gain or loss-of-signal activity can be used to understand changes in the signaling as they relate to the gene IL1A. Furthermore, this assay endpoint can be referred to as a primary readout, because this assay has produced multiple assay endpoints where this one serves a signaling function. To generalize the intended target to other relatable targets, this assay endpoint is annotated to the cytokine intended target family, where the subfamily is interleukins.
The levels of cell surface (or secreted, indicated by the prefix "s") biomarker endpoints were measured by ELISA. Overt cytotoxicity to cells in confluent adherent cultures (all systems other than the BT system) was assessed by measuring total protein levels using sulforhodamine B (SRB) staining in parallel cultures at the time of biomarker measurements, indicated as SRB endpoints. For proliferation assays for adherent cell types, individual cell types are cultured at sub-confluence and relative cell numbers quantified by SRB staining at time points optimized for each system (48 h: 3C and CASM3C systems; 72 h: BT and HDF3CGF systems; 96 h: SAg system). SRB was performed by staining cells with 0.1% SRB after fixation with 10% TCA and reading wells at 560 nm.Viability and proliferation of PBMC (T cells) was quantified by Alamar Blue reduction for the SAg and BT systems. For PBMC viability (referred to as PBMC Cytotoxicity within the assay endpoint names), cells were plated (75,000/well in a 96-well plate) and then chemical samples added for 1 h before addition of activators, SEB and TSST-1 (20 ng/mL final concentration each). Cells were incubated for 90 h. Then, Alamar Blue (20 uL/well) (Invitrogen, Cat DAL1100) was added for 6 h, and the plates were read with a fluorescence microplate reader at 546/580 nm (excitation/emission). For PBMC proliferation, cells were plated and activated as above but incubated for only 16 h prior to addition of Alamar Blue. Plates were read after 6 h.
As to `NCc1cccc(C2CCN(C(=O)c3ccc(C#Cc4ccccc4F)o3)CC2)c1`, the concentration at half-maximal activity (AC50) (as a rule, the concentration at which the activity in the assay is half-maximal) is 17.1 µM (active).

Take `Clc1cc(Cl)c2c(c1)N=C1CCCCCN1C2`: the outcome was inactive.

Consider `C[C@]12CC[C@@H]3c4ccc(O)cc4CC[C@H]3[C@@H]1CC[C@H]2O`, for which the result was inactive. Regarding `O=c1ccc2ccccc2o1`, the outcome was inactive. For the compound `O=C(O)c1ccccc1C(=O)OCc1ccccc1`, the outcome was inactive. Turning to `c1ccc(C[n+]2cccc3ccccc32)cc1`, the result was inactive. `CC(C)(C)c1cc(/C=C2\SC(N)=NC2=O)cc(C(C)(C)C)c1O`: the AC50 was 11.5 µM (active).

Consider `CCCCCCCCCCCCO`, for which the AC50 was 36.3 µM (active). Regarding `COCC(C)OCC(C)OCC(C)O` (stereo not given), the result was inactive. With `CC(=O)N1CCN(c2ccc(OC[C@H]3CO[C@](Cn4ccnc4)(c4ccc(Cl)cc4Cl)O3)cc2)CC1`, the AC50 was 35.6 µM (active). In the case of `CC(O)CC(C)(C)O` (stereo not given), the outcome was inactive. Take `CC(C)(c1cc(Br)c(O)c(Br)c1)c1cc(Br)c(O)c(Br)c1`: the AC50 is 29.9 µM (active). As to `O=C(O)Cc1cc(I)c(Oc2ccc(O)c(I)c2)c(I)c1`, the result was inactive.

For the compound `O=C1CCC(C2CCCCC2)CC1`, the outcome was inactive. As to `O=c1c(-c2ccc(O)cc2)coc2cc(O)cc(O)c12`, the AC50 was 16 µM (active). As to `CCCCCc1ccc(N)cc1`, the result was inactive.

Regarding `CN(C)C(=O)C1(N2CCCCC2)CCN(CC[C@@]2(c3ccc(Cl)c(Cl)c3)CN(C(=O)c3ccccc3)CCO2)CC1`, the half-maximal activity concentration (AC50) is 18.9 µM (active). With `Cc1oc2c(NC(=O)c3c(Cl)cccc3Cl)cccc2c1C(C)(C)O`, the result was inactive.

On to `CCCCOC(=O)CC(CC(=O)OCCCC)(OC(C)=O)C(=O)OCCCC`, for which the outcome was inactive. The same measure, in the same setting: under `CC(C)(O)c1ccc(CNC(=O)c2cccnc2Oc2ccc3nonc3c2)cc1` stands “inactive”. For `Cc1c2ccccc2c(C)c2c1ccc1ccccc12`, the AC50 was 26.8 µM (active). For `CCOC(=O)O[C@H](C)OC(=O)c1ccc2c(c1)cc(C(=O)NC1CCN(C(C)C)CC1)n2Cc1cc(-c2ccc(Cl)s2)on1`, the AC50 is 6.55 µM (active). For the compound `Cc1occc1C(=O)Nc1ccc(C(=O)N2CCC(F)(F)/C(=C\C(=O)N3CCC(N4CCCCC4)CC3)c3ccccc32)cc1`, the outcome was inactive. Turning to `Cc1cccc2ccccc12`, the outcome was inactive. Regarding `CN1C(=O)N(c2ccccc2Br)Cc2cnc(Nc3ccc4c(c3)OCC(CO)O4)nc21` (stereo not given), the AC50 is 9.1 µM (active). Consider `O=C1c2ccccc2C(=O)N1CCc1noc(-c2ccc(CN3CCCCCC3)s2)n1`, for which the result was inactive. On the same count and under the same terms, then `OCCO`, with “inactive”; and `Cc1ccc2oc(CN(Cc3ccccc3)C(=O)Nc3c(F)cc(F)cc3F)c(-c3ccc(Cl)cc3)c2c1`, with “inactive”.

For `c1ccc2n[nH]nc2c1`, the outcome was inactive. On to `COc1cccc([C@H](O)C2CCN(CCc3ccc(F)cc3)CC2)c1OC`, for which the outcome was inactive.

Consider `CCCOC(=O)c1cc(O)c(O)c(O)c1`, for which the result was inactive. For `CCCCCCCCCCCO`, the outcome was inactive. `CC[C@@H]1C[C@H](N(Cc2cc(C(F)(F)F)cc(C(F)(F)F)c2)C(C)=O)c2cc(C(F)(F)F)ccc2N1C(=O)OC(C)C`: the outcome was inactive. For the compound `CCCCCCCCCCCC[N+](C)(C)C`, the AC50 is 16.6 µM (active). `CC1(C)NC(=O)N(c2ccc([N+](=O)[O-])c(C(F)(F)F)c2)C1=O`: the result was inactive. On to `O=CCCCC=O`, for which the AC50 is 32.9 µM (active). Turning to `O=C(OCCCCCCOC(=O)c1ccccc1)c1ccccc1`, the outcome was inactive. For the compound `CC[C@H](NC(=O)c1cc(F)ccc1NS(=O)(=O)c1cccc2cccnc12)c1ccccc1`, the outcome was inactive.

In the case of `NC(=O)c1nc(-c2cccc(-c3cc(F)ccc3OCC(F)(F)C(F)(F)F)c2)n[nH]1`, the concentration at half-maximal activity (AC50) is 41.4 µM (active). In the case of `CC(C)(C)c1csc(-c2cc3cc(OCc4ccccc4CC(=O)O)ccc3o2)n1`, the half-maximal activity concentration (AC50) was 20.5 µM (active).
